Laboratory results reported in PubChem BioAssay AID651871 (Sanford-Burnham Center for Chemical Genomics, 2012).

Tested on: HL-1
Assay: cardiomyocyte survival under oxidative or metabolic stress – cell-based, panel, H9c2 and HL-1, ATP luminescence, set 2, SAR follow-up (AID 651871);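 also: cells exposed to stressor for 2 h before ATP readout; reference of the scale not given here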
Settings: H9c2/HL-1 cardiomyocytes, 2-deoxyglucose stress, with 2-deoxyglucose, run 14, at 39.5 µM (top of the series)

Structure (SMILES): COc1ccc2c(c1OC)C(=O)N1c3ccccc3C(=O)N(Cc3cccc(Cl)c3Cl)C21 (stereo unspecified)
- activity (protection/inhibition): 31.8%
